GALC G270D act: enhancers of human galactocerebrosidase G270D mutant activity in cells. P54803. 145M-Twi-hGALC-G270D cells (Twitcher mouse brain line with human GALC G270D), HMU-beta-Gal fluorescence, 48 h. Potency, µM (series often up to 57.5 µM), actives largely listed as activators. hit rate 0.1% among 45,000. AID 1159614; also: potency is read from the fitted curve at half-maximal effect; 0% is about no effect; nearly all actives have a fitted effect of over 65% in size
Target sequence (P54803 whole entry G286D): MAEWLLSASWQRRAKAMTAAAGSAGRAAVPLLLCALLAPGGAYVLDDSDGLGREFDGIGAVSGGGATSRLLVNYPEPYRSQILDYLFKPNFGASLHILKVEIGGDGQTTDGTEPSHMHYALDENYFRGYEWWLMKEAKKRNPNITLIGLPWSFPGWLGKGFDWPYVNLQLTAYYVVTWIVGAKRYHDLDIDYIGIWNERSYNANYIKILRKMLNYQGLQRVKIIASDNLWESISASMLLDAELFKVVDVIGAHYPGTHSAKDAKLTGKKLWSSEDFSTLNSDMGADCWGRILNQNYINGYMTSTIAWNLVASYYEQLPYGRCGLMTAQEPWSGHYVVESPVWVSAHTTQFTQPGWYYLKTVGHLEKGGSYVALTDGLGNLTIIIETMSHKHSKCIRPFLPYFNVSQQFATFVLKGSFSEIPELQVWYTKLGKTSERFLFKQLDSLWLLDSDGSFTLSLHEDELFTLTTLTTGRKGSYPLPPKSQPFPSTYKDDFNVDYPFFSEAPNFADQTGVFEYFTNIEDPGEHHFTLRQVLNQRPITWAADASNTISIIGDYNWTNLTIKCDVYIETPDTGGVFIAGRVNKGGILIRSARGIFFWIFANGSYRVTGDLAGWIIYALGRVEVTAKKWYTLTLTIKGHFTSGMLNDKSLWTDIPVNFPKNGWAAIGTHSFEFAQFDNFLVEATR
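Brain-derived Twitcher mouse 145M-Twi cells stably expressing human GALC-G270D or wild-type GALC, treated live, then residual GALC activity read by fluorescence of HMU-b-Gal substrate (0.1 mM final) in citrate-phosphate buffer pH 5.2 with sodium taurocholate. Signal increase indicates enhancement.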
FH mod: Identification of activators of human fumarate hydratase by quantitative high-throughput screening; Fumarate hydratase, mitochondrial (Homo sapiens), P07954; FH coupled MDH/diaphorase resazurin fluorescence, 15 min; Potency, µM (titrated, usually from 79.9 µM), without a hit: at the top dose activity change, negative = inhibition, hits mostly inhibitors; hit rate 0.22% among 54,000; also: potency is read from the fitted curve at half-maximal effect; % is scaled to controls: 0 for no effect and ±100 for the full control effect; the screen sought activators but most active calls are inhibition curves; nearly all actives have a fitted effect of over 45% in size
SKOV3 invasion: ovarian cancer metastasis inhibition, 3D TME model; SKOV3ip1-GFP adhesion/invasion on 3D omental model, fluorescence; Potency, µM (top dose mostly 45.8 µM), for the others: at the highest dose activity change, negative = inhibition, most hits filed as inhibitors; AID 1963576; hit rate 0.1% among 46,000;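 also: potency is read from the fitted curve at half-maximal effect; plate controls were DMSO wells for no effect and tomatine positive control wells for full effect; nearly all actives have a fitted effect of over 65% in size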
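Adhesion/invasion was scored as fixed GFP-labeled SKOV3ip1 cell counts (488/509 nm), normalized to DMSO and tomatine controls. Cancer cells in serum-free medium, with four compound doses (0.36-46 umol/L), sat 2 hr at RT then 16 hr at 37 C on a 48 hr fibroblast/mesothelial/ECM culture.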
GPR32 ag: agonists of human resolvin D1 receptor DRV1 (GPR32); AID 1346428; hit rate 2.5% among 48,000; O75388; activation, % at 76.9 µM; CHO-K1 GPR32 beta-arrestin PathHunter luminescence, 90 min; zero percent set by DMSO-only wells;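 active = activation of at least 60% and not above a set upper limit, about 1 call in 100 departs from these limits; inconclusive = activation of 40% to 60%, or above that upper limit; inactive = activation under 40%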; also: 0% is about no effect
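PathHunter enzyme-fragment complementation, CHO-K1 GPR32 stable line; 2,500 cells/well, overnight attach; cpd 90 min 37 °C 5% CO2; detection reagent 1 h RT; chemiluminescence. DMSO = EC0.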
* marks the source's active call; other numbers are inactive results; i = inactive; ? = inconclusive; · = no result shown; [ ] = another dose, or the depositor's remark. Rows were chosen to be rich in hits. Some 2.9% of all compounds tested hit in one or more screens of this group. Unless noted, calls follow the shape of the dose curve; as a rule, active = well fitted curve in the direction sought with a large enough effect; inconclusive = small, poorly fitted or top-dose-only effect, or another doubt; inactive = no such curve, though single readings can be large; an effect the other way counts as inactive or inconclusive.

SMILES	GALC G270D act	FH mod	SKOV3 invasion	GPR32 ag
C/C=C(/C)C(=O)OC1C=C2C3C(C)C(C)C(OC(=O)C(C)C(C)O)CC3(C)CCC2(C)C2(C)CC(OC(C)=O)C3C(C)(C)C(O)C(=O)CC3(C)C12 (configuration not stated)	·	-9.7%[20.6 µM]	·	·
CC1(C)OC2=C(C(=O)c3ccccc3C2=O)[C@H](NCc2ccccc2)[C@H]1O	·	-11.6%[53.3 µM]	?	·
CCc1c(C)c2ccc3c(c2oc1=O)CN(Cc1ccccc1)CO3	25.1µM*	2.0%	9.2%	48.0
O=C1c2[nH]nc(-c3ccc(F)cc3)c2C(c2ccccc2F)N1c1ccccc1 (configuration not stated)	i	-22.1%	?	108.5*
O=C(Nc1cccc(C(F)(F)F)c1)c1cc(-c2ccc(Cl)cc2)on1	i	1.5%	16.6%	?
CCOC(=O)c1c(N)n(-c2cccc(OC)c2)c2nc3ccccc3nc12	3.98µM*	-2.6%	8.6%	1.5
CCC(C(=O)OCc1cc(=O)n2nc(CCOC)sc2n1)c1ccccc1 (configuration not stated)	i	?	-8.7%	-13.3
CC(=O)c1c(OCCN2CCCCC2)c(OCCC(C)c2ccc(F)cc2)c2oc(C)nc2c1C (configuration not stated)	·	-1.7%	·	·
COc1cc(/C=C2\CCCN([C@@H](C)c3ccc(F)cc3)C2=O)ccc1-n1cnc(C)c1	·	-8.4%	·	·
CCC(CC)C(=O)Nc1cccc(-c2cn3cccnc3n2)c1	i	1.0%	2.4%	28.2
C=CC(=O)N1CCCC(n2nc(-c3ccc(Oc4ccccc4)cc3)c3c(N)ncnc32)C1 (configuration not stated)	·	-4.8%	·	·
COc1ccc(CCNc2ncnc3c2cnn3-c2cccc(Cl)c2)cc1	i	-1.1%	-1.3%	114.1*
O=C(O)COc1ccccc1C1Nc2ccccc2-c2nnc(SCc3ccc(Cl)cc3)nc2O1 (configuration not stated)	i	-17.2%	-9.6%	107.9*
COc1ccc(NC(=O)Cn2cnc3ccc(S(=O)(=O)N4CCC(C)CC4)cc3c2=O)cc1OC	i	-16.0%	?	112.9*
O=C(Cc1csc2ccccc12)NCc1ccc(F)cc1	i	-13.6%	-3.8%	-18.7
Cc1ccc(-n2ncc3c(Nc4cccc(C(F)(F)F)c4)ncnc32)cc1C	i	-1.4%	-7.4%	93.7*
CCc1nnc(NC(=O)c2nc(S(=O)(=O)Cc3cccc(C)c3)ncc2Cl)s1	i	16.7%	12.6µM*	0.6
COc1cc2c(NC3CCN(C(C)C)CC3)nc(C3CCCCC3)nc2cc1OCCCN1CCCC1	·	-16.5%	11.8µM*	·
Cc1cc(Nc2nc(NC(C)c3ccc(F)cc3)c(C#N)cc2F)n[nH]1 (configuration not stated)	·	-9.2%	·	·
CCOc1cccc(NC(=O)C2CC(=O)N(CC)C(=Nc3ccc(F)cc3)S2)c1 (configuration not stated)	i	-21.7%	8.0%	80.5*
O=S(=O)(c1ccccc1)n1nc(-c2ccc(Cl)cc2)nc1NCc1ccc(F)cc1	i	?	i	71.6*
CCOC(=O)c1c(N)n(-c2ccc(CC)cc2)c2nc3ccccc3nc12	i	-0.6%	i	2.7
COC(=O)C1=C(C)NC(C)=C(C(=O)OCCCN2CCC(c3ccccc3)(c3ccccc3)CC2)C1c1cccc([N+](=O)[O-])c1 (configuration not stated)	i	-6.8%[53.3 µM]	-10.6%	105.3*
C=C/C=C/[C@@H]1OC[C@H](/C=C/C=C/C)[C@H]1O	·	10.4%	·	·
O=C(CCC1N=C2c3ccccc3N=C(SCc3ccc(Cl)cc3)N2C1=O)NCCc1ccccc1 (configuration not stated)	i	?	?	-13.5
SMILES	GALC G270D act	FH mod	SKOV3 invasion	GPR32 ag
Cc1ccccc1Nc1c(-c2cccnc2)nc2cccc(C)n12	i	26.1%	?	0.3
Cc1cc(C)cc(NC(=O)c2ccc3oc(=O)c(S(=O)(=O)c4ccc(F)cc4)cc3c2)c1	i	3.3%	-3.8%	102.8*
CC(=O)Nc1ccc(-c2nnc(SCC(=O)c3ccc([N+](=O)[O-])cc3)o2)cc1	i	-10.1%	i	64.0*
Cc1ccc(-n2ncc3c(Nc4cccc(Cl)c4)ncnc32)c(C)c1	i	?	10µM*	-7.8
Cc1cccc(OCC(=O)Nc2ccc3oc(-c4ccccc4F)nc3c2)c1	i	3.0%	-5.6%	120.6*
COc1ccccc1NC(=O)c1cc2ccc3cccnc3c2[nH]1	i	-28.7%	0.2%	92.6*
CC1(C)CC[C@]2(C(=O)O[C@@H]3O[C@H](CO)[C@@H](O)[C@H](O)[C@H]3O)CC[C@]3(C)C(=CCC4[C@@]5(C)C[C@@H](O)[C@H](O)C(CO)(CO)C5CC[C@]43C)C2[C@@H]1O (some centres not stated)	·	6.1%[20.6 µM]	·	·

Assay outcomes as filed in PubChem BioAssay.
